High-throughput results deposited in PubChem BioAssay by Johns Hopkins Ion Channel Center.
In the library only some 1.6% were active in any assay of this set; here they are far more common.
KCNQ2 block: inhibitors of rat KCNQ2 potassium channel; O88943; CHO-K1 KCNQ2, FluxOR thallium flux, 20 min; hits give low values; B-score at 10 µM; actives 1.1% (n = 310,000);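 active = fluorescence ratio B-score at most minus 3 library SDs, with starting brightness B-score within 2 library SDs, cut at about -5.5 in these data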
KCNQ2 enhance: potentiators of rat KCNQ2 potassium channel | O88943 | CHO-K1 KCNQ2, FluxOR thallium flux fluorescence; hits give high values | B-score at 10 µM | actives 0.54% (n = 310,000) | AID 2239;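 active = fluorescence ratio B-score at least 3 SD of library B-scores, with initial fluorescence B-score within 3 of them, cut at about 5.3 in these data; same plate scores as AID 2156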;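 also: B-score of peak minus minimum over baseline fluorescence ratio after K+ and Tl+ stimulus; positive B-score means potentiation of KCNQ2 with more thallium influx and brighter signal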
KCNQ2 inh conf: confirmation of rat KCNQ2 potassium channel inhibitors; activity change, negative = inhibition, % at 10 µM; KCNQ2-expressing cells, thallium flux, inhibition; hits give low values; actives 57% (n = 1,000); shares compounds with KCNQ2 block; AID 493025;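 also: 0% = vehicle wells and values are ratio percent relative to vehicle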
KCNQ1 spec: human KCNQ1 activity in KCNQ2 inhibitor specificity screen. actives 15% (n = 1,000). AID 493026. KCNQ1-expressing cells, FluxOR thallium flux fluorescence; hits give low values. activity change, negative = inhibition, % at 10 µM. shares compounds with KCNQ2 block;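 active = activity change at least 3 SD of negative controls below their mean in both duplicate wells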;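 also: CHO cells stably transfected with KCNQ1 and depolarized by potassium stimulus; peak minus minimum fluorescence over baseline after thallium addition; 0% = vehicle negative control and -100% = blank without thallium stimulus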
CHO parental ctr: KCNQ2 inhibitor counter-screen hit in parental CHO cells | shares compounds with KCNQ2 block | activity change, % at 10 µM | actives 14% (n = 1,000) | thallium flux counter-screen; hits give low values;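 also: 0% = vehicle negative controls with stimulus buffer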
KCNQ2 inh confirm: blocks rat KCNQ2 current in automated patch clamp; shares compounds with KCNQ2 block; calls only at 10 µM; AID 588531; KCNQ2-expressing cells; actives 49% (n = 550)
Starred values were filed as active, the others as inactive; i = inactive; / = no result shown; + = active, no number. Unless noted, no rule for the calls is given here.

SMILES	KCNQ2 block	KCNQ2 enhance	KCNQ2 inh conf	KCNQ1 spec	CHO parental ctr	others
COc1ccc(CCNC(=O)c2cc(C(=O)c3cc(Cl)ccc3O)cn(CCc3ccc(OC)cc3)c2=O)cc1	i	/	/	/	/
Cc1cccc(N2CCN(S(=O)(=O)c3c(C)[nH]c(C)c3C(=O)N3CCCC3)CC2)c1C	i	/	/	/	/
Cc1ccc(OCCC(=O)OCC(=O)NC2CCS(=O)(=O)C2)cc1 (stereo not drawn)	i	0.44	/	/	/
COc1ccc(CNC(=O)C2CC(=O)N(c3ccc(OCC(=O)N4C(C)CCCC4C)cc3)C2)cc1 (stereo not drawn)	i	/	/	/	/
COc1ccc2sc(N3C(=O)C4CC=C(C)CC4C3=O)nc2c1 (stereo not drawn)	i	/	/	/	/
C=Cc1ccc2c(c1)N(C)C(=C)S2	i	/	/	/	/
CC(C)Cc1csc(NC(=O)C(C)C)c1C(=O)O	i	1	/	/	/
CC(C)(C)c1cc(C(=O)O)n(Cc2ccc(Cl)cc2Cl)n1	i	/	/	/	/
CCCCN(CC)CCCNC(=O)CN1C(=O)CSc2ccc(S(=O)(=O)N3CCOCC3)cc21	i	/	/	/	/
COc1cc2cc(C(c3nnnn3C3CCCC3)N3CCCCC3)c(=O)[nH]c2cc1OC (stereo not drawn)	-7*	-7	-22%*	i	i	KCNQ2 inh confirm=+
Cc1ccc(CNC(=O)CCC2CCCN(Cc3c(C)nn(C(C)C)c3C)C2)o1 (stereo not drawn)	i	0.27	/	/	/
CC(=O)NCCC(=O)N(Cc1ccccc1)c1nc2c(C)cccc2s1	i	/	/	/	/
COC(=O)c1cccc(NC(=O)c2cc(OC)c(OC)c(OC)c2Br)c1	i	/	/	/	/
COc1ccc([N+](=O)[O-])c(S(=O)(=O)c2ccccc2)n1	-7.5*	-7.5	-28%*	i	i	KCNQ2 inh confirm=+
CC(=O)Nc1nnc(CCS(=O)(=O)c2ccc(C)cc2)s1	i	0.62	/	/	/
Cn1cccc1/C=C1\CC(C(C)(C)C)C/C(=C\c2cccn2C)C1=O (stereo not drawn)	-11*	-11	-72%*	-74%*	-68%*	KCNQ2 inh confirm=i
CC(C)CCNCC(O)CON=C1c2ccccc2-c2ccccc21 (stereo not drawn)	i	/	/	/	/
CCOC(=O)CC1COCCN1C(=O)CCc1nnc(-c2ccsc2)o1 (stereo not drawn)	i	0.09	/	/	/
COc1ccc2[nH]c3c(NCCC4=CCCCC4)ncnc3c2c1	-9.1*	-9.1	i	i	i
COC(=O)c1ccc(C(=O)OC)c(NC(=O)COC(=O)CC2CC3CCC2C3)c1 (stereo not drawn)	-11*	-11	i	i	i
C=CCn1c(C)cc(C(=O)COC(=O)COc2ccccc2C#N)c1C	i	/	/	/	/
O=C(CSc1nc2ccccc2s1)NC1CCCc2ccccc21 (stereo not drawn)	i	/	/	/	/
Cc1ccc(OCC(=O)NCCNC(=O)c2ccc(C)nc2)cc1	i	0.95	/	/	/
CS(=O)Cc1cc(Sc2ccccc2)nc(-c2ccncc2)n1 (stereo not drawn)	i	1	/	/	/
COc1ccc(Cl)cc1NC(=O)CC1CCCC1	i	/	/	/	/
SMILES	KCNQ2 block	KCNQ2 enhance	KCNQ2 inh conf	KCNQ1 spec	CHO parental ctr	others
C=CCSc1nc2sc3c(c2c(=O)[nH]1)CC(C)(CC)OC3 (stereo not drawn)	i	1.4	/	/	/
CC(C)=CCc1c(O)c(CC=C(C)C)c2c(c1O)C(=O)CC(c1ccc(O)cc1)O2 (stereo not drawn)	i	/	/	/	/
COC(=O)[C@H](CC(C)C)NC(=O)NC1CCCc2ccccc21 (stereo partly drawn)	-7.5*	-7.5	-28%*	i	i	KCNQ2 inh confirm=+
COCCn1c(SC(C(=O)Nc2cc(C)ccc2OC)c2ccccc2)nnc1-c1ccc(Cl)cc1 (stereo not drawn)	-9.5*	-9.5	i	i	i
CCc1c(C)sc2nc3c(C(=O)N4CCOCC4)cc(C(=O)c4cc(F)ccc4O)cn3c(=O)c12	-8.5*	-8.5	-24%*	i	i	KCNQ2 inh confirm=+
N#CCS(=O)(=O)c1ccccc1	i	1.2	/	/	/
Cc1cc(C)nc(NC(=O)c2cc(-c3ccc4c(c3)OCO4)nc3ccccc23)c1	-7.7*	-7.7	-32%*	i	i	KCNQ2 inh confirm=+
CCCSc1cc(NCCOC(=O)CCC)c([N+](=O)[O-])c2nonc12	i	/	/	/	/
COc1cc(C(=O)COC(=O)C2CCN(c3ccc(C(F)(F)F)cn3)CC2)ccc1OC(F)F	-9.9*	-9.9	i	i	i
O=C(Nc1ccccc1N1CCCCC1)c1ncoc1-c1ccc(F)cc1	-7.1*	-7.1	i	i	i
CCOC(=O)c1c(N)sc(N)c1C(=O)OCC	i	9.7*	/	/	/
COc1ccc(-n2nc3c(c2NC(=O)c2cc4ccccc4o2)CS(=O)(=O)C3)cc1	i	/	/	/	/
CCOC(=O)/C(=N\Nc1ccccc1Cl)N(C)C1CCCCC1	i	0.97	/	/	/
Oc1ccccc1N=Nc1nc(-c2ccccc2)c(-c2ccccc2)[nH]1	-6.6*	-6.6	i	i	i
O=C(NCc1ccc(Cl)cc1)C1CCN(S(=O)(=O)c2cccnc2)CC1	i	/	/	/	/
C/C(=N\NC(=O)c1nnn(-c2nonc2N)c1CN1CCCCCC1)c1ccc(Br)cc1	i	/	/	/	/
Cc1cccc2c1Sc1ccc(Cl)cc1CC2N1CCNCC1 (stereo not drawn)	-8.4*	-8.4	-42%*	-34%*	-28%*	KCNQ2 inh confirm=+
